This passage reports AC50 and outcome results from PubChem BioAssay (EPA / NIEHS).

Active and inactive are the calls of the source. The calls were made as follows: active = hit-call score of the fitted dose curve at least 0.9, where 1 is the maximum; inactive = score below 0.9.

The test can be described thus: CCTE_Shafer_MEA_dev_burst_rate: CCTE's Neural Network Formation Assay for Burst Rate, Shafer Lab (AID 2284042). As to the method:
CCTE_Shafer_MEA_dev assay is conducted using Axion Biosystems 48 well microelectrode array (MEA) plates and Maestro recording system. Each well of the MEA plate contains a grid of 16 microelectrodes embedded in the culture surface. Electrically active cells, such as neurons, can be cultured over the electrodes, and electrical activity in these cells can be recorded extracellularly. The spontaneous firing of neurons is captured from each electrode on a microsecond timescale providing both temporally and spatially precise data. […] The CCTE_Shafer_MEA_dev assay uses primary cultures of rat cortical neurons. Recordings are made on days post-plating 5, 7, 9 and 12. As these cultures mature over time, neural networks develop functional activity and form cohesive networks in which electrical activity can be highly coordinated. CCTE_Shafer_MEA_dev_burst_rate is 1 of 19 assay components of the CCTE_Shafer_MEA_dev assay. It measures the frequency of single-electrode bursts (temporally-clustered groups of action potential firing) as the total number of bursts divided by the length of the recording in a microelectrode array (MEA) using Axion Biosystems Maestro 768 channel amplifier with the AxIS adaptive spike detector. The mean bursting rate is averaged across the active electrodes to report a well-mean value. To collapse across multiple recordings made on days post-plating 5, 7, 9 and 12, the trapezoidal area-under-the-curve of the component is calculated.Data from the assay component CCTE_Shafer_MEA_dev_burst_rate was analyzed into 1 assay endpoint. This assay endpoint, CCTE_Shafer_MEA_dev_burst_rate, was analyzed in the negative analysis fitting direction relative to DMSO as the negative control and baseline of activity. Using a type of functional reporter, gain or loss-of-signal activity can be used to understand electrical activity.
On the day prior to culture, each well was coated thoroughly with 150 uL of 0.05% polyethyleneimine (PEI, Sigma Cat P3143) in 50 mM HEPES (Sigma Cat H7523) at a pH of 8. The plate was incubated at 37C for one hour. PEI was rinsed out with 500 uL of sterile water three times. Plates were stored at 4C until the day of culture. This culture was plated at a seeding density of 1.5 x 10^5 cells/well on a 48-well MEA plate, prepared as described above. Cells were administered via a 25 uL media/laminin ([…]; Sigma Cat L2020-1MG) drop directly onto the microelectrode array, as adding the cells with the laminin results in better attachment than pre-coating with laminin. After 2 hours, an additional 475 uL of cortical media was added and the cells returned to the incubator. Exposure starts at day 0 of plating and is continued over twelve days of network development until the experiment is terminated. Cells are fed with fresh medium on DIV 5 and 9, following the recordings on those days. The entire volume of media in the well is exchanged and any vehicle or compound treatment is renewed. Complete details are found in OP-NHEERL/ISTD/SBB/TJS/2015-03-r0 (available on request, email shafer.tim@epa.gov). Measurement of the electrical activity is non-invasive, and recordings can be made from the same plate over multiple different days of the culture. In cortical neurons, this allows for the measurement of extracellular action potentials over the period during which networks form in the MEA plate.
With `CC(CNC(=S)[S-])NC(=S)[S-].[Zn+2]` (stereo not drawn), the AC50 was 9.92 µM (active). On to `CCc1ccccc1`, for which the compound was classed as inactive. Same read-out and setting: for `CC(=O)N[C@@H](CC(=O)O)C(=O)O` the value was “inactive”.

On to `BrC1CC(Br)CC(Br)CC(Br)CC(Br)CC(Br)C1` (stereo not drawn), for which the AC50 was 4.73 µM (active). Regarding `[O]=[V]([OH])([OH])[OH]`, the compound was classed as inactive. On the same count and under the same terms, next, `CCCCCC(C)(CC)C(=O)NC` (stereo not drawn): “inactive”; `CC(C)O`: “inactive”; `CCCCCC=C(C)C(CC)CCO` (stereo not drawn): “inactive”. Same read-out and setting: for `F` the value was “inactive”; for `O=C1CC2(CCCC2)CC(=O)N1CCCCN1CCN(c2ncccn2)CC1`, “inactive”. The same measure, in the same setting: for `c1ccc2c(c1)ccc1c3ccccc3ccc21` the value was “inactive”; for `Brc1cc(Br)c(Oc2cc(Br)c(Br)cc2Br)cc1Br`, “inactive”; for `C[C@@H]1CC[C@@H](C(C)(C)O)[C@H](O)C1`, “inactive”. Regarding `Cc1[nH]n(C)c(=O)c1C(=O)c1ccc(C(F)(F)F)cc1S(C)(=O)=O`, the compound was classed as inactive.

For `c1cc2c3c(c1)ccc1cccc(c13)C2`, the compound was called inactive. For the compound `CN(C)CCCn1cc(C2=C(c3c[nH]c4ccccc34)C(=O)NC2=O)c2ccccc21`, the AC50 was 1.61 µM (active) [middle of 4 runs]. The same measure, in the same setting: next, `C[C@@H]1CCO[C@H]2Cn3cc(C(=O)NCc4ccc(F)cc4F)c(=O)c(O)c3C(=O)N12`: 1.67 µM (active). For the compound `CC(C)c1nn(C(=O)NC(C)(C)C)c(=O)n1N`, the compound was classed as inactive.
